Assay outcomes deposited in PubChem BioAssay by National Center for Advancing Translational Sciences (NCATS).
Only a selection was taken, and hits are over-represented in it overall.
Giardia FBPA inh-1 – qHTS Assay for Inhibitors of Fructose-1,6-bisphosphate Aldolase from Giardia Lamblia. A8B2U2. purified Giardia FBPA. Potency, µM (doses to about 59.6 µM), actives largely listed as inhibitors. hit rate 0.71% among 290,000. AID 2451, 2010; note: nearly all actives have a fitted effect of over 55% in size
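Giardia FBPA (40 nM reagent) was preincubated 10 min at RT with compound (up to 57.5 uM final), then substrate plus GAPDH/TPI/NAD/arsenate coupling system with diaphorase/resazurin was added; resorufin fluorescence (525/598 nm) was read after 20 min.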
LmPK inh – qHTS Assay for Inhibitors of Leishmania Mexicana Pyruvate Kinase (LmPK) | Q27686 | purified LmPK, Kinase-Glo ATP luminescence, 1 h | Potency, µM (top dose mostly 57.5 µM), actives largely listed as inhibitors | hit rate 0.37% among 290,000
Target sequence (Q27686 whole entry, looked up): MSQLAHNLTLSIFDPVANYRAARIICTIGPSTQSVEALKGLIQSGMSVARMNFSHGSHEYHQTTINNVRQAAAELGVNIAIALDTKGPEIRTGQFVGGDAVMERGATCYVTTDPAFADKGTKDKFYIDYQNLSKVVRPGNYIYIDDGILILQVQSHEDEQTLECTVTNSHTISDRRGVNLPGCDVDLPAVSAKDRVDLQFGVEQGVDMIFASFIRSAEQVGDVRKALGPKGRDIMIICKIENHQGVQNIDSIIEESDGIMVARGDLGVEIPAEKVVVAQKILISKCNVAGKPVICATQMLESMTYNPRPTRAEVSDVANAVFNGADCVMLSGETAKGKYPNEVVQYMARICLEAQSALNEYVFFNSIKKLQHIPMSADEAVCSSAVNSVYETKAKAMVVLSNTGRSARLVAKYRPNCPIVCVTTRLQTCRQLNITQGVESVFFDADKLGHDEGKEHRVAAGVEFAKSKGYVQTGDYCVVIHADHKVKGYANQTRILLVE
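0.1 nM LmPK, 0.5 mM PEP, 0.1 mM ADP; 50 mM imidazole pH 7.2, 7 mM MgCl2, 50 mM KCl; 1 h RT. Kinase-Glo luminescence readout, normalized to no-enzyme (full inhibition) and uninhibited wells.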
Shiga toxin inh – A qHTS for Small Molecule Inhibitors of Shiga Toxin | Vero cells, Shiga toxin protein synthesis inhibition reporter | inhibition, % at 38.7 µM | hit rate 9.2% among 290,000 | AID 2315, 2010; in the data active = inhibition mostly above about 28%, no sharp cut-off; inactive = mostly below about 43%
CHX counter – Cycloheximide Counterscreen for Small Molecule Inhibitors of Shiga Toxin. max response, %. cell reporter, cycloheximide protein synthesis inhibition counterscreen. hit rate 12% among 300,000; in the data active = max response mostly above about 13%, no sharp cut-off; inactive = mostly below about 14%; note: read at 38.3 µM for the half of the compounds with a filed dose
TbPYK inhibitor – qHTS of Trypanosoma Brucei Inhibitors; pyruvate kinase (Trypanosoma brucei), Q57TT1; TbPYK enzyme, Kinase-Glo Plus ATP luminescence, 45 min; Potency, µM (highest dose often 76.8 µM), actives largely listed as inhibitors; hit rate 0.12% among 410,000; note: nearly all actives have a fitted effect of over 50% in size
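Glycolytic pyruvate kinase of T. brucei was incubated with substrate, test compound and 130 uM ADP for 45 minutes at room temperature. Luminescent Kinase-Glo Plus signal was measured after 10 minutes.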
RE007 growth inh – qHTS Assay for Inhibitors of the HIV-1 protein Vpr; hit rate 0.21% among 360,000; S. pombe RE007 Vpr strain, BacTiter-Glo ATP luminescence, 24 h; Potency, µM (top dose mostly 92.2 µM), actives largely listed as inhibitors; active = well fitted falling curve with a large enough effect; inconclusive = small, poorly fitted or top-dose-only effect; inactive = no such curve, though single readings can be large or run the other way; note: nearly all actives have a fitted effect of over 50% in size
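Fission yeast RE007 carrying one integrated HIV-1 vpr copy, seeded at OD 0.01 in PMG+AL medium with 23 nL pinned compound. Grown 24 h at 30 degrees; viability read by BacTiter-Glo luminescence after 5 min.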
Giardia growth – qHTS Assay for Inhibitors of Fructose-1,6-bisphosphate Aldolase from Giardia Lamblia: Giardia lamblia growth inhibition | hit rate 5% among 1,500 | Giardia lamblia trophozoite growth inhibition | AID 2785, 2010 | Potency, µM (doses to about 57.5 µM), most hits filed as inhibitors | shares compounds with Giardia FBPA inh-1;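 note: trophozoites exposed to compound for 48 h at 37 °C; nearly all actives have a fitted effect of over 70% in size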
Mammalian tox – qHTS Assay for Inhibitors of Fructose-1,6-bisphosphate Aldolase from Giardia Lamblia: Mammalian cellular toxicity | shares compounds with Giardia FBPA inh-1 | mammalian cell viability counter-screen, qHTS | Potency, µM (series often up to 57.5 µM), actives largely listed as inhibitors | hit rate 4% among 1,500 | AID 2786, 2010;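 note: Chinese hamster ovary cells used as mammalian cytotoxicity surrogate; viability measured as cellular ATP by luminescence; compound exposure lasted 48 h before reading; nearly all actives have a fitted effect of over 60% in size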
Giardia FBPA inh-2 – qHTS Assay for Inhibitors of Fructose-1,6-bisphosphate Aldolase from Giardia Lamblia: Primary screen confirmation; hit rate 5% among 1,500; shares compounds with Giardia FBPA inh-1; Potency, µM (top dose mostly 57.5 µM), usual class: inhibitors; AID 2787, 2010; purified Giardia aldolase enzyme activity, qHTS; note: nearly all actives have a fitted effect of over 45% in size
Rabbit aldolase – qHTS Assay for Inhibitors of Fructose-1,6-bisphosphate Aldolase from Giardia Lamblia: Rabbit FBPA Selectivity; shares compounds with Giardia FBPA inh-1; Rabbit muscle FBPA enzyme inhibition, selectivity counter-screen; Potency, µM (top dose mostly 57.5 µM), hits mostly inhibitors; hit rate 4% among 1,500; AID 2794, 2010; note: nearly all actives have a fitted effect of over 60% in size
GAPDH coupling – qHTS Assay for Inhibitors of Fructose-1,6-bisphosphate Aldolase from Giardia Lamblia: Coupling assay counterscreen confirmation; shares compounds with Giardia FBPA inh-1; GAPDH coupling enzyme counterscreen, biochemical, qHTS; Potency, µM (doses to about 57.5 µM), actives largely listed as inhibitors; hit rate 6% among 1,500; AID 2795, 2010; note: nearly all actives have a fitted effect of over 55% in size
Large screens that a line does not name were inactive (follow-up assays come after a bar, where shown); ! = not active in a repeat; [ ] = dose if it differs, or a comment. Unless noted, calls come from the whole dose curve; as a rule, active = well fitted curve in the direction sought with a large enough effect; inconclusive = small, poorly fitted or top-dose-only effect, or another doubt; inactive = no such curve, though single readings can be large; an effect the other way counts as inactive or inconclusive.

Nn1cnnc1N/N=C/c1ccc(Cl)c([N+](=O)[O-])c1	Giardia FBPA inh-1 13µM | Giardia growth inactive | Mammalian tox inactive | Giardia FBPA inh-2 inconclusive | Rabbit aldolase inconclusive | GAPDH coupling inconclusive
O=[N+]([O-])c1ccccc1/C=N/n1c(C(F)(F)F)n[nH]c1=S	Giardia FBPA inh-1 17.7µM, TbPYK inhibitor inconclusive, RE007 growth inh inconclusive | Giardia growth inactive[10.4 µM] | Mammalian tox inactive | Giardia FBPA inh-2 inconclusive | Rabbit aldolase inconclusive | GAPDH coupling inconclusive
Nn1cnnc1N/N=C/c1cccc(Cl)c1Cl	Giardia FBPA inh-1 inconclusive | Giardia growth inactive | Mammalian tox inactive | Giardia FBPA inh-2 9.2µM | Rabbit aldolase 12µM | GAPDH coupling 15µM
COc1ccc(-c2noc(C3CCCN(C(=O)c4ccc(C)cc4)C3)n2)cc1 (stereo unspecified)	none
O=C(NCC1CCCO1)C1CC(c2ccccc2Cl)=NO1 (stereo unspecified)	none
CN(CCOc1ccccc1)CC(=O)Nc1ccc(S(=O)(=O)N2CCCC2)cc1	Giardia FBPA inh-1 16µM | Giardia growth inconclusive | Mammalian tox inactive | Giardia FBPA inh-2 inactive | Rabbit aldolase inactive | GAPDH coupling inactive
Fc1cccc(-c2ncc(-c3ccccc3)o2)c1	none (no result: Giardia FBPA inh-1, LmPK inh, Shiga toxin inh, CHX counter)
CCc1nnc(N/N=C/c2ccc(N3CCC(C)CC3)c([N+](=O)[O-])c2)n1N	Giardia FBPA inh-1 7.1µM, RE007 growth inh inconclusive | Giardia growth inconclusive | Mammalian tox inactive | Giardia FBPA inh-2 inconclusive | Rabbit aldolase inactive | GAPDH coupling inactive
CCCn1nnc(NC(=S)NC(=O)C(C)(C)C)n1	Giardia FBPA inh-1 5.6µM | Giardia growth inactive | Mammalian tox inactive | Giardia FBPA inh-2 inactive | Rabbit aldolase inactive | GAPDH coupling inactive
CSCCC(=O)Nc1nc(-c2ccccn2)cs1	Giardia FBPA inh-1 15.8µM, CHX counter 20.7 | Giardia growth 14.1µM | Mammalian tox inactive | Giardia FBPA inh-2 inactive | Rabbit aldolase inactive | GAPDH coupling inactive
COc1ccc(C(=O)Nc2cc(-c3ccccc3)nn2-c2ccccc2)cc1	none (no result: Giardia FBPA inh-1, LmPK inh, Shiga toxin inh, CHX counter, RE007 growth inh)
CCS(=O)(=O)N1CCN(Cc2ccncc2)CC1	Giardia FBPA inh-1 14µM | Giardia growth inactive | Mammalian tox inactive | Giardia FBPA inh-2 inactive | Rabbit aldolase inactive | GAPDH coupling inactive
CCN(CC(=O)Nc1ccc(NC(C)=O)cc1)CC(=O)Nc1ccc(Cl)c(Cl)c1	Giardia FBPA inh-1 7.9µM | Giardia growth inactive[10.4 µM] | Mammalian tox inactive | Giardia FBPA inh-2 inactive | Rabbit aldolase inactive | GAPDH coupling inactive
COc1ccccc1-c1ccc(Nc2ccc(C(=O)N3CCOCC3)cc2)nn1	none
CC1CCN(c2oc(-c3ccc(COc4ccccc4)o3)nc2C#N)CC1	none (no result: Giardia FBPA inh-1, LmPK inh, Shiga toxin inh, CHX counter, RE007 growth inh)
N#CCCN/N=C(\Cc1nc2ccccc2[nH]1)c1ccccc1	none
CC1=C(Nc2ccc(C(=O)O)cc2)C(=O)c2ccccc2C1=O	Giardia FBPA inh-1 inconclusive
COc1cccc(CN2CCNCC2)c1	Giardia FBPA inh-1 3.5µM | Giardia growth inconclusive | Mammalian tox inactive | Giardia FBPA inh-2 inactive | Rabbit aldolase inactive | GAPDH coupling inactive
CCN(CC(=O)Nc1cccc(OC)c1)CC(=O)Nc1ccc(C)cc1Cl	Giardia FBPA inh-1 16µM | Giardia growth inactive[10.4 µM] | Mammalian tox inactive | Giardia FBPA inh-2 inactive | Rabbit aldolase inactive | GAPDH coupling inactive
CC(=O)Nc1ccc(S(=O)(=O)NC2(C(F)(F)F)NC(=O)N(CCc3ccc(F)cc3)C2=O)cc1 (stereo unspecified)	none (no result: Giardia FBPA inh-1, LmPK inh, Shiga toxin inh, CHX counter, RE007 growth inh)
CC(C)CNC(=S)Nc1ccccc1F	none
Cc1ccccc1-c1noc(N)c1C#N	none
CNC(=S)N/N=C1\CC(c2ccccc2)Oc2ccccc21 (stereo unspecified)	none
CN(C)c1ccc(CNC(=O)Cc2ccc(NC(=O)N3CCCCc4ccccc43)cc2)cc1	none (no result: Giardia FBPA inh-1, LmPK inh, Shiga toxin inh, CHX counter, RE007 growth inh)
